Most compounds without a hit are left out; they make up all but 5.4% or so of the library.
M18AAP inhibitor = blocks P. falciparum M18 aspartyl aminopeptidase. AID 1822. actives 1.2% (n = 290,000). inhibition, % at 7.35 µM. recombinant PfM18AAP, H-Glu-NHMec fluorogenic cleavage;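 active means inhibition above the campaign mean inhibition over all tested compounds plus 3 SD, cut at about 28% in these data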
SMARCA2 act = activators of SMARCA2 function; MG213 cells, MMTV-luciferase reporter, dexamethasone, overnight; activation, % at 9.1 µM; actives 1% (n = 370,000); AID 652017; in the data active means activation above about 7.8%
Exocytosis inh = lytic granule exocytosis inhibition; TALL-104 LAMP-1 surface exposure, flow cytometry; cells stimulated with thapsigargin and PMA; inhibition, % at 10 µM; actives 0.66% (n = 360,000); AID 651702;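 active means inhibition above about 55%, limit read from the data; inconclusive means no clear call, values can overlap the other calls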
beta cell repl = induces beta-cell replication in MIN6 cells. proliferation, % at 10 µM. MIN6 cells proliferation, ATPlite luminescence, 48 h; cells starved in 0.2% serum; 100% = growth in 10% serum. AID 2380. actives 0.29% (n = 330,000);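 active means compounds whose signal lies at least 3.5 SD above the mean of all wells on their plate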
ALR H2O2 inh = human ALR oxidase inhibition via reduced H2O2 | inhibition, % (concentration not given with the values) | actives 3.8% (n = 290,000) | AID 485317 | purified ALR, DTT oxidation, H2O2 HRP-luminol luminescence;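 active means mean replicate inhibition above about 79%, with every replicate also reaching it, limit read from the data; inconclusive means only one of the two criteria met; inactive means mean below limit and not every replicate reaching it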
Target sequence (P55789 whole entry, looked up): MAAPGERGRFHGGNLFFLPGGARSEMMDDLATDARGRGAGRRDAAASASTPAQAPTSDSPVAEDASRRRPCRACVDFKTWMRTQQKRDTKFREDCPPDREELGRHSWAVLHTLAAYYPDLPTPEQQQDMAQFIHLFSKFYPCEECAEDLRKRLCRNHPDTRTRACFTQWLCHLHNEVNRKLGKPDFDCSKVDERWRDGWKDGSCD
GASC-1 inh = inhibitors of human GASC-1 (JMJD2C) demethylase; Q9H3R0; GST-JMJD2C(1-420) H3K9me3 demethylation, DELFIA europium; inhibition, % at 2.35 µM; actives 0.069% (n = 330,000);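 active means more than half of a compound's replicate wells show inhibition beyond 50%, single wells judged on their own value; inconclusive means some, but no more than half, of replicates pass 50% inhibition; inactive means no replicate passes 50% inhibition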;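 further: signal counts dimethyl H3K9 product captured on neutravidin plate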
Target sequence (Q9H3R0 1-420 limits assumed): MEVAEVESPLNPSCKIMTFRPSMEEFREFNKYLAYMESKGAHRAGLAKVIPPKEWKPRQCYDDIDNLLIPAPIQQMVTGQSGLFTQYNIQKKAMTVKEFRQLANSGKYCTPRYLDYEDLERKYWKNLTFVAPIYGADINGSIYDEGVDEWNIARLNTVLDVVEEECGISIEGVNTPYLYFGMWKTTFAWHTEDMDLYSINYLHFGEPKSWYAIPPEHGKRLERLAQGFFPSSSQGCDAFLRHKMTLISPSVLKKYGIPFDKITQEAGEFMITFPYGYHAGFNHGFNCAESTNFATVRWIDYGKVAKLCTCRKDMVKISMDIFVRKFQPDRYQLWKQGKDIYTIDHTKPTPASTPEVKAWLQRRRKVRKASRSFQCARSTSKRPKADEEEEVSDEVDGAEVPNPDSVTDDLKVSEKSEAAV
Each line names hits and unclear results; the compound was inactive in the other large screens.

Cc1ccc(NC2CCCCC2NS(=O)(=O)c2ccccc2)c(C)c1 (configuration not stated)	ALR H2O2 inh 85.8
COc1ccc(C(=O)NNC(=S)NC(=O)c2ccc(Br)o2)cc1OC	ALR H2O2 inh 86
CCCCOc1ccc(C(=O)CCN2CCOCC2)cc1	ALR H2O2 inh 97.6
CC(NC(=O)Cc1cccs1)C(c1cccs1)N1CCN(c2ccccc2)CC1 (configuration not stated)	ALR H2O2 inh 96.4
CCn1c(CNC(=O)c2cccs2)nnc1SCC(=O)Nc1cc(Cl)ccc1C	none
Cc1cccn2c(=O)c(/C=C(\C#N)C(=O)NC3CCS(=O)(=O)C3)c(Oc3ccccc3Cl)nc12 (configuration not stated)	none
OCC(CCc1c[nH]c2ccccc12)c1c[nH]c2ccccc12 (configuration not stated)	none (no result: M18AAP inhibitor, Exocytosis inh, beta cell repl, ALR H2O2 inh, GASC-1 inh)
CCCC(=O)Nc1ccc(Sc2ccc([N+](=O)[O-])cc2)cc1	none
COc1ccc(N2CCN(CC(=O)NC(C)c3ccccc3)CC2)cc1 (configuration not stated)	ALR H2O2 inh 95.1
CC(C)C1=CC(=Nc2ccc(S(N)(=O)=O)cc2)C=C(C(C)C)C1=O	ALR H2O2 inh 99
CC(=O)c1cccc(S(=O)(=O)Nc2cccc(S(=O)(=O)NC3=NCCC3)c2)c1	SMARCA2 act 10
C[C@@H]1CN([C@H](C)CO)C(=O)c2c(c3ccccc3n2C)-c2ccccc2CO[C@H]1CN(C)Cc1ccc(C(F)(F)F)cc1	none (no result: M18AAP inhibitor, beta cell repl, ALR H2O2 inh, GASC-1 inh)
CCCCN(C)C(=O)CN1C(=O)C2CCCCN2C(=O)c2ccccc21 (configuration not stated)	none (no result: M18AAP inhibitor, Exocytosis inh, beta cell repl, ALR H2O2 inh, GASC-1 inh)
CC(=O)Nc1ccc(S(=O)(=O)NNC(=O)c2cc3c4ccccc4n(C)c3s2)cc1	ALR H2O2 inh 98
CCCNC(=O)C(Cc1ccccc1)NS(=O)(=O)c1ccc2c(c1)CCC(=O)N2 (configuration not stated)	ALR H2O2 inh 83.6
CCn1c(SCC(=O)c2ccccc2)nc2c(c1=O)SC(C)C2 (configuration not stated)	ALR H2O2 inh 99
CC(=O)N1C[C@@H](CO)[C@@H](N(C)C(=O)/C=C/c2ccccc2)C[C@H]1c1ccccc1	none (no result: M18AAP inhibitor, Exocytosis inh, beta cell repl, ALR H2O2 inh, GASC-1 inh)
COc1ccc(-n2c(/C=C3\C(=O)N(C)c4ccccc43)nc3ccccc3c2=O)cc1	ALR H2O2 inh 97
COC(=O)[C@]12C[C@H](CC(=O)N3CCN(C(=O)C4CC4)CC3)C(=O)N(Cc3ccc(Cl)cc3Cl)C1=C[C@H](C(C)(C)C)O[C@@H]2C	none (no result: M18AAP inhibitor, Exocytosis inh, beta cell repl, ALR H2O2 inh, GASC-1 inh)
CCOC(=O)c1ccc(N=Cc2nc(-c3ccccc3)oc2OC(C)=O)cc1	ALR H2O2 inh 94
Cc1cccc(-n2c(CNC(=O)c3ccc(S(=O)(=O)N4CCCCC4)cc3)n[nH]c2=S)c1	none
O=C(NC1CCCC1)N1CCC(c2nc3ccc(Cl)cc3[nH]2)CC1	none (no result: M18AAP inhibitor, Exocytosis inh, beta cell repl, ALR H2O2 inh, GASC-1 inh)
COc1ccccc1NC(C)C(=O)Nc1ccc(C(C)=O)cc1 (configuration not stated)	ALR H2O2 inh 99
Nc1nc(SCC(=O)Nc2ccc([N+](=O)[O-])cc2Br)n[nH]1	none
CC(C)n1c(NCc2cccs2)nc2ccccc21	ALR H2O2 inh 98
OC(CSc1ccc(F)cc1)CN1CCN(c2ccccc2)CC1 (configuration not stated)	ALR H2O2 inh 87.2
O=C(NCc1ccc(F)c(F)c1)C1CCC(CNS(=O)(=O)c2cccc3cccnc23)CC1 (configuration not stated)	none (no result: M18AAP inhibitor, Exocytosis inh, beta cell repl, ALR H2O2 inh, GASC-1 inh)
COc1cc(OC)c(OC)cc1/C=N/Nc1nc2ccccc2[nH]1	none
O=C(c1ccccc1)c1cc2ccccc2o1	none
COC(=O)C1CC(c2ccccc2)N(c2ccccc2)O1 (configuration not stated)	none (no result: M18AAP inhibitor, beta cell repl, ALR H2O2 inh, GASC-1 inh)
COCCCNC(=O)C[C@H]1C[C@@]2(C(=O)OC)C(=C[C@H](C(C)C)O[C@@H]2C2CC2)N(Cc2ccccc2)C1=O	none (no result: M18AAP inhibitor, Exocytosis inh, beta cell repl, ALR H2O2 inh, GASC-1 inh)
OC(CCN1CCCCC1)(c1ccccc1)C1CC2C=CC1C2 (configuration not stated)	none (no result: M18AAP inhibitor, Exocytosis inh, beta cell repl, ALR H2O2 inh, GASC-1 inh)
COC(=O)c1ccc(NN=Nc2ccc(C)cc2)cc1	none (no result: ALR H2O2 inh)
COc1ccc(OC)c(/C(C)=N/Nc2ccc(C(=O)O)cc2)c1	ALR H2O2 inh 99
C[C@H](CO)N1C[C@H](C)[C@H](CN(C)C(=O)Nc2ccc3c(c2)OCO3)OCc2cnnn2CCCC1=O	none (no result: M18AAP inhibitor, Exocytosis inh, beta cell repl, ALR H2O2 inh, GASC-1 inh)
Cc1ccccc1CNC(=S)OC1CCC12CCC(c1ccccc1)CC2 (configuration not stated)	none (no result: M18AAP inhibitor, Exocytosis inh, beta cell repl, ALR H2O2 inh, GASC-1 inh)
N#CCC[C@H]1CC[C@]2(CCCN(Cc3ccccc3)C2)O1	none (no result: M18AAP inhibitor, Exocytosis inh, beta cell repl, ALR H2O2 inh, GASC-1 inh)
COCCCn1cc(CN2CC(N3CCN(C4CCN(C)CC4)CC3)CS2(=O)=O)nn1 (configuration not stated)	none (no result: M18AAP inhibitor, beta cell repl, ALR H2O2 inh, GASC-1 inh)
CCOCC(=O)Nc1nc2ccccc2s1	ALR H2O2 inh 86
Cc1cc(Nc2ccc(N(C)C)cc2)n2ncnc2n1	ALR H2O2 inh 98.2
COCCNC(=S)N(CCc1c(C)[nH]c2ccccc12)Cc1cccnc1	ALR H2O2 inh 97.0
CC(=O)c1cc(-c2ccc3[nH]ccc3c2)c(=O)n2c1CCC2	none (no result: M18AAP inhibitor, Exocytosis inh, beta cell repl, ALR H2O2 inh, GASC-1 inh)
CCn1c(C)nc2cc(C(=O)N/N=C/c3ccc(OC)c(O)c3)ccc21	none (no result: ALR H2O2 inh)
CCC(C)Nc1nc(-c2ccc3c(c2)NC(=O)CO3)cs1 (configuration not stated)	ALR H2O2 inh 97.5
CCC(=O)N(C)C[C@@H]1[C@H](c2ccc(C3=CCCCC3)cc2)[C@H](CO)N1C(=O)CC	none (no result: M18AAP inhibitor, Exocytosis inh, beta cell repl, ALR H2O2 inh, GASC-1 inh)
O=C(CCc1ccccc1)N[C@H]1[C@@H](O)CCC[C@]12C(=O)N(Cc1ccccc1)c1ccccc12	none (no result: M18AAP inhibitor, Exocytosis inh, beta cell repl, ALR H2O2 inh, GASC-1 inh)
O=C(CCC1N=C2c3ccccc3N=C(SCc3ccccc3Cl)N2C1=O)NCc1ccco1 (configuration not stated)	ALR H2O2 inh 99.3
Cc1ccccc1NNC(=O)C(=O)NNc1ccccc1C	ALR H2O2 inh 98
COC(=O)C[C@@H]1CC[C@@H]2[C@@H](COc3ccc(NC(=O)Nc4cccc(Cl)c4)cc3C(=O)N2C)O1	none (no result: M18AAP inhibitor, Exocytosis inh, beta cell repl, ALR H2O2 inh, GASC-1 inh)
CC(NC(=O)Cc1cccs1)C(c1cccs1)N1CCN(c2ccccc2F)CC1 (configuration not stated)	none
O=C1C(=O)c2c(C(=O)c3ccccc3)coc2-c2ccccc21	Exocytosis inh 92
Cc1ccccc1Oc1nc2c(C)cccn2c(=O)c1/C=C(\C#N)C(=O)NC1CCS(=O)(=O)C1 (configuration not stated)	Exocytosis inh 82
COC(=O)[C@]12C[C@H](CC(=O)NCC34CC5CC(CC(C5)C3)C4)C(=O)N(Cc3ccco3)C1=C[C@H](C(C)C)O[C@@H]2C1CC1	none (no result: M18AAP inhibitor, Exocytosis inh, beta cell repl, ALR H2O2 inh, GASC-1 inh)
CCc1ccc(C(=O)NNc2ccc(Cl)cc2)cc1	none
O=C(CSc1nc(O)cc(=O)n1-c1ccccc1)Nc1nc2ccccc2s1	ALR H2O2 inh 99
O=C(NC(=S)Nc1ccc(O)cc1)c1cncc(Br)c1	ALR H2O2 inh 99 (no result: M18AAP inhibitor)
Cc1cccc(NC(=S)NNC(=O)c2ccc(Br)o2)c1	ALR H2O2 inh 94
CCCn1cc(CCC(=O)Nc2ccc(Oc3cccnc3)cc2)c2ccccc21	none (no result: M18AAP inhibitor, Exocytosis inh, beta cell repl, ALR H2O2 inh, GASC-1 inh)
c1ccc(-c2cccc3[nH]cc(-c4ccccc4)c23)cc1	none (no result: M18AAP inhibitor, Exocytosis inh, beta cell repl, ALR H2O2 inh, GASC-1 inh)
O=C1/C(=C\c2ccco2)SC(=S)N1c1ccc(O)cc1	M18AAP inhibitor 31, ALR H2O2 inh inconclusive
Cc1ccc(-c2nc(=S)c3c(n2Cc2ccco2)CC(C)(C)OC3)cc1	Exocytosis inh 61, ALR H2O2 inh 97 (no result: SMARCA2 act)
Cc1cc(Nc2ccc(Cl)cc2)n2ncnc2n1	none

Source: PubChem (several laboratories)
